Compounds with a hit are over-represented: about 2.8% of the library has one in this group of screens.
PTAP-TSG101 blk: TSG101-PTAP interaction inhibition, HIV-1 budding. Potency, µM (doses to about 115 µM), most hits filed as inhibitors. Fluorescence polarization, FITC-PTAP peptide/Tsg101, 20 min. 44,000 tested, under 10 active. Q99816
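Read-out is FITC fluorescence polarization. Compounds were added to Tsg101 binding domain (10 uM final), then FITC-PTAP peptide (50 nM final), 20 min at r.t. Total S+P intensity flags fluorescent compounds.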
B2AR arrestin ag: beta-arrestin recruitment by human beta2-adrenergic receptor ligands | P07550 | HTLA Tango cells, beta-arrestin recruitment, luciferase luminescence, 18 h | Potency, µM (titrated, usually from 46.1 µM), usual class: activators | 44,000 tested, under 10 active
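Tango cells (recombinant beta2-AR, beta-arrestin, tTA-driven luciferase), 1500/well in DMEM 1% FBS, treated 18 h at 37 °C with compounds up to 46 µM; luciferin mix added, luminescence read after 15 min; %activity curves fitted and curve-classed.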
GALK inhibitor: inhibitors of human galactokinase (GALK); P51570; recombinant GALK, Kinase-Glo ATP luminescence, 1 h; Potency, µM (doses to about 57.5 µM), most hits filed as inhibitors; 44,000 tested, under 10 active
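Human GALK (5 nM) was incubated with 35 uM ATP and 100 uM galactose in 20 mM HEPES pH 8.0 with MgCl2, NaCl, DTT and BSA for 1 h at room temperature. Remaining ATP was measured by Kinase-Glo Plus luminescence.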
FH mod: Identification of activators of human fumarate hydratase by quantitative high-throughput screening; Fumarate hydratase, mitochondrial (Homo sapiens), P07954; FH coupled MDH/diaphorase resazurin fluorescence, 15 min; Potency, µM (series often up to 79.9 µM), hits mostly inhibitors; 54,000 tested, 0.22% active; also: the screen sought activators but most active calls are inhibition curves; nearly all actives have a fitted effect of over 45% in size
GALC G270D up: enhancers of human galactocerebrosidase G270D mutant activity in cells. P54803. 145M-Twi-hGALC-G270D cells (Twitcher mouse brain line with human GALC G270D), HMU-beta-Gal fluorescence, 48 h. Potency, µM (highest dose often 57.5 µM), actives largely listed as activators. 45,000 tested, 0.1% active; also: nearly all actives have a fitted effect of over 65% in size
Target sequence (P54803 whole entry G286D): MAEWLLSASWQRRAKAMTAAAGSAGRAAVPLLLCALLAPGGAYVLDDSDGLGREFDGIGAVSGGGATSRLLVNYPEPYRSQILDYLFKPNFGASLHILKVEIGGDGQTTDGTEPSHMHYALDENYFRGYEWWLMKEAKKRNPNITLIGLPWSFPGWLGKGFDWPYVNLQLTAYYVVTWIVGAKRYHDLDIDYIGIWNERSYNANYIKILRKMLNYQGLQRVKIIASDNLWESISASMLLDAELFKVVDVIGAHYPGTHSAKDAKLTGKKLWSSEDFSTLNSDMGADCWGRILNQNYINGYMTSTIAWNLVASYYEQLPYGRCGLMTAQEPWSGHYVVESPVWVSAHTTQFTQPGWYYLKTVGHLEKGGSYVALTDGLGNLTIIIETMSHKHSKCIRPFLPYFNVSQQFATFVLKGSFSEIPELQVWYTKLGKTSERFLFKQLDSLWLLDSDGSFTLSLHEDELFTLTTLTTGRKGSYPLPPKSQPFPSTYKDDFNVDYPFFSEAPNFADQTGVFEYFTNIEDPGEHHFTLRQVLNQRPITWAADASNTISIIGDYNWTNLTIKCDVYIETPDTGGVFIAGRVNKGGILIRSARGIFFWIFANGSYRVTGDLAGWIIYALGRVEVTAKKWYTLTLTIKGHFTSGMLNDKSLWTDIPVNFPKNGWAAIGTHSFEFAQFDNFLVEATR
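Mutant human GALC (G270D), stably expressed in a Twitcher mouse brain cell line lacking endogenous GALC, is measured in live-treated cells via 6-hexadecanoylamino-4-methylumbelliferyl-β-galactoside hydrolysis (0.1 mM final, pH 5.2) with fluorescent detection.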
GPR32 ag: activates human resolvin D1 receptor GPR32 | CHO-K1 GPR32 beta-arrestin PathHunter luminescence, 90 min; zero percent set by DMSO-only wells | O75388 | activation, % at 76.9 µM | 48,000 tested, 2.5% active;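 active = activation of at least 60% and not above a set upper limit, about 1 call in 100 departs from these limits; inconclusive = activation of 40% to 60%, or above that upper limit; inactive = activation under 40%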
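Luminescent readout of beta-Gal complementation quantifies ligand-induced beta-arrestin association with GPR32 in CHO-K1 cells; 90 min compound incubation at 37 °C, detection 1 h at room temperature.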
Hits are given with their value; - = inactive; ? = inconclusive; . = no result shown; [ ] = remark or other dose. Unless noted, calls follow the shape of the dose curve; as a rule, active = well fitted curve in the direction sought with a large enough effect; inconclusive = small, poorly fitted or top-dose-only effect, or another doubt; inactive = no such curve, though single readings can be large; an effect the other way counts as inactive or inconclusive.

SMILES	PTAP-TSG101 blk	B2AR arrestin ag	GALK inhibitor	FH mod	GALC G270D up	GPR32 ag
O=C1NC(=O)/C(=C/c2ccc3nccnc3c2)S1	.	.	.	-	.	-
O=C(C1CC1)N1CCc2cc(Br)cc(S(=O)(=O)Nc3ccc(C(F)(F)F)cc3)c21	-	-	-	-	-	65
Clc1ccc(CN[C@H]2CCN(c3ncc(Br)cn3)C2)c(Cl)c1	.	.	.	-	.	.
COc1ccc(/C=C/C(=O)O[C@@H]2[C@@H](O)[C@H](C)O[C@@H](OC3C4C=COC(O[C@@H]5O[C@H](CO)[C@@H](O)[C@H](O)[C@H]5O)C4C4(CO)OC34)[C@@H]2O)cc1OC (some centres undefined)	.	.	.	-	.	.
COc1ccc(NS(=O)(=O)c2ccc3[nH]c4c(c3c2)CCCCCC4)cc1	-	-	-	?	-	74.5
COc1ccc(CCNS(=O)(=O)c2ccc(F)c(C(=O)Nc3ccc(Cl)cc3)c2)cc1OC	-	-	-	-	-	64
COc1ccc(OCc2nc(-c3ccc(-n4cccc4)cc3)no2)cc1	-	-	-	-	-	117.2
CCN(CCCNC(=O)CSc1cc(=O)n(CC)c2ccccc12)c1ccccc1	-	-	-	-	-	116.8
O=C(Nc1cccc(Cl)c1)C1CCCN(c2ncnc3c2nc2n3CCCCC2)C1 (centres undefined)	-	-	-	-	-	67
CCN(CC)CCNC(=O)c1ccc2c(c1)NC(=O)C(CS(=O)(=O)Cc1cccc(Br)c1)N2 (centres undefined)	-	-	-	-	-	-
Cc1cccc(NC(=O)CSc2nc3ccc(NC(=O)c4ccccc4)cc3s2)c1	-	-	-	-	-	60
CCOCCCNC(=O)c1c[nH]c2ccc(S(=O)(=O)Nc3cccc(Cl)c3C)cc2c1=O	-	-	-	-	-	65
CC#CCn1c(N2CCCC(N)C2)nc2c1c(=O)n(Cc1nc(C)c3ccccc3n1)c(=O)n2C (centres undefined)	.	.	.	-	.	.
COc1cccc(NC(=O)c2nnn(Cc3cccc(C(F)(F)F)c3)c2N)c1	-	-	-	-	-	-
CC(=O)c1ccc(NS(=O)(=O)c2ccc3[nH]c4c(c3c2)CCCCCC4)cc1	-	-	-	?	-	72.7
COC1(CC(C)C)NC(=O)C(O)(Cc2ccccc2)NC1=O (centres undefined)	.	.	.	-	.	.
Cc1ccc(CSc2nc3ccc(NC(=O)CC(C)C)cc3s2)cc1	-	-	-	-	-	-
O=S(=O)(Nc1nc2n(n1)C(c1ccc(F)cc1)C=C(c1ccccc1)N2)c1ccccc1 (centres undefined)	-	-	-	-	-	96.0
CCN1CCC(N(Cc2ccc3c(c2)OCO3)C(=O)Nc2ccc(Br)c(C)c2)CC1	-	-	-	-	-	80.0
O=C1NC(=O)/C(=C/c2ccc3nccc(-c4ccncc4)c3c2)S1	.	.	.	32µM	.	.
O=C(NC1CCCC1)c1cc(Nc2cccc(C(F)(F)F)c2)nc2ccccc12	-	-	-	-	-	96
Cc1ccc2nc3c(cc(C(=O)NC4CCCC4)c(=N)n3C(C)C)c(=O)n2c1	-	-	-	-	-	-
O=C(/C=C/c1ccc(O)cc1)O[C@H]1[C@@H]2C=CO[C@@H](O[C@@H]3O[C@H](CO)[C@@H](O)[C@H](O)[C@H]3O)[C@@H]2[C@@]2(CO)O[C@@H]12	.	.	.	-	.	.
CN1CCC(c2c(O)cc(O)c3c(=O)cc(-c4ccccc4Cl)oc23)C1CO (centres undefined)	.	.	.	-	.	.
CCc1ccc(S(=O)(=O)Nc2ccc3c(c2)sc(=O)n3C)cc1	-	-	-	-	-	-
SMILES	PTAP-TSG101 blk	B2AR arrestin ag	GALK inhibitor	FH mod	GALC G270D up	GPR32 ag
Cc1ccc(NS(=O)(=O)c2ccc3nc(-c4ccccc4)[nH]c3c2)c(Br)c1	-	-	-	-	-	?
COc1ccc(NC(=O)C2CCN(c3ccc(Sc4ccc(C)cc4)nn3)CC2)cc1	-	-	-	-	-	63.7
CC(=O)c1cc(-c2ccc(F)cc2)n(CCC(=O)NCc2ccccc2C)c1C	-	-	-	.	.	-
Cc1ccc(NS(=O)(=O)c2cc(Br)cc3c2N(C(=O)C2CC2)CC3)cc1C	-	-	-	-	-	-
O=C(C1CC1)N1CCc2cc(Br)cc(S(=O)(=O)Nc3ccc(F)c(F)c3)c21	-	-	-	28µM	-	-
CCOC(=O)c1ccc(NC(=O)Nc2ccc3snnc3c2)cc1	-	-	-	-	-	-
CCC(C)n1c(=N)c(C(=O)NC2CCCC2)cc2c(=O)n3ccccc3nc21 (centres undefined)	-	-	-	-	10µM	-
C=CCC/C=C/C#CCCCCCCCC[C@H]1C(=O)O[C@H](C)[C@@H]1O	.	.	.	-	.	.
Nc1nc(NC2CC2)cc(-c2cccc(Cl)c2Cl)n1	.	.	.	-	.	.
Cc1cccc(OCC(=O)Nc2ccc3oc(-c4ccccc4F)nc3c2)c1	-	-	-	-	-	121
CN1C(=O)c2ccccc2C1=O	.	.	.	-	-	-
Cc1cc(C)cc(NS(=O)(=O)c2ccc3[nH]cc(C(=O)NCCc4ccccc4)c(=O)c3c2)c1	-	-	-	-	-	79
O=C(O)c1ccc2nc(-c3cc4cccc(O)c4oc3=O)[nH]c2c1	-	-	-	22µM	-	-
CC1=CC(=O)c2ccccc2C1=O	.	.	.	?	-	62.4
C[C@H]1Oc2cc(cnc2N)-c2c(nn(C)c2C#N)CN(C)C(=O)c2ccc(F)cc21	.	.	.	-	.	.
COc1ccc(Nc2c3c(nc4nncn24)CCC3)cc1OC	-	-	-	-	-	93.3
Cc1cc(O)c(C(C)C)cc1Cl	.	.	.	-	-	86
CC(C)(C)C(=O)Nc1ccc2nc(SCc3ccccc3)sc2c1	-	-	-	-	-	120

Screening results (PubChem BioAssay)
